A selection: hits, their analogues and other compounds. The true share with any hit is near 12%.
Calpain2 inh: inhibitors of pig calpain II, primary screen, biochemical, fluorogenic peptide substrate, 1536-well; purified calpain II, 30 min; inhibition, % at 16 µM; 220,000 tested, 0.37% active; AID 1236, 2008;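 active = inhibition above about 50%, limit read from the data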
Cl transport mod: KCC2 cotransporter modulators, thallium flux, primary screen, cell-based, HEK293 KCC2, FluoZin-2 fluorescence, MLSMR. KCC2 cells, thallium flux FluoZin-2 fluorescence. B-score of Tl+ flux slope (higher = more flux/activation; lower = inhibition) at 10 µM. 190,000 tested, 2.2% active. Solute carrier family 12 member 5 (Homo sapiens), Q9H2X9;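 active = thallium flux slope and its plate-corrected score both differing from the plate sample mean at a set confidence after two filtering rounds, in either direction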;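 note: slope of fluorescence scaled to starting intensity during 10 to 20 s after thallium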
Lmaj promast: Leishmania major promastigote growth inhibition, primary screen; AID 1063, 2008; Leishmania major promastigotes, resazurin fluorescence viability; 200,000 tested, 9% active; inhibition, % at 10 µM; in the data active = inhibition above about 50%;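 note: promastigotes grown with compound for 44 hours at 28 °C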
WT yeast gro inh: growth inhibition of WT strain, primary screen, mitochondrial fusion inhibitor project, WT and mutant strains, chemical genetic. mitochondrial fusion phenotypic screen. inhibition, % at 10 µM. 190,000 tested, 2.1% active. AID 1362, 2008; in the data active = inhibition above about 58%; tested in S. cerevisiae
ROMK primary: ROMK potassium channel modulators, primary screen, cell-based, thallium flux, MLSMR library; AID 1918, 2009; 130,000 tested, 2% active; B-score at 10 µM; Tet-inducible ROMK, thallium flux fluorescence; actives lie on both sides; ATP-sensitive inward rectifier potassium channel 1 (Homo sapiens), P48048;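 active = signal ratio slope over the read window, or its plate-corrected B-score, at least 3 SD from the plate mean, either direction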;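 note: B-score of the F/F0 ratio slope over 7 to 12 s after thallium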
Target sequence (P48048 whole entry, looked up): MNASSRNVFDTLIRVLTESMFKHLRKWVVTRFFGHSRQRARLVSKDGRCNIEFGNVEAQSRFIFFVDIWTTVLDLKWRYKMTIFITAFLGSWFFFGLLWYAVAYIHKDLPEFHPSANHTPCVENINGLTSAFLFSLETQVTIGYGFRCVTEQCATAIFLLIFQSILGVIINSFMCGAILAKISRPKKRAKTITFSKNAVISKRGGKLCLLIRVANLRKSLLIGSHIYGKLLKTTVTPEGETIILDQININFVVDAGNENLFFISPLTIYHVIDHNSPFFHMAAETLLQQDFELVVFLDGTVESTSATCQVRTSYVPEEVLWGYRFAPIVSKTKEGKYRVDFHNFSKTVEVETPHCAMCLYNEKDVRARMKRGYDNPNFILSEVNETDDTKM
Each line names hits and unclear results; the compound was inactive in the other large screens.

COc1ccc(CN2CCN(Cc3cccc(OC)c3)C(CCO)C2)cc1 (stereo not given)	Lmaj promast 71.4 (no result: Cl transport mod, ROMK primary)
CCOc1ccc(NC(=O)N[C@@H](Cc2ccccc2)C(=O)O)cc1	none (no result: Lmaj promast, WT yeast gro inh, ROMK primary)
CC1=C(C(=O)OCc2ccc3c(c2)OCO3)C(c2ccccc2OCc2ccccc2)NC(=O)N1 (stereo not given)	Lmaj promast 99.0 (no result: Cl transport mod)
Cc1cccc(C(=O)N2CCC(Cc3ccccc3)CC2)c1[N+](=O)[O-]	Cl transport mod -4.2, Lmaj promast 53
COc1cc(Cl)c(S(=O)(=O)NCc2cccnc2)cc1Cl	none (no result: ROMK primary)
Cc1sc(NC(=O)CN2CCOCC2)nc1-c1ccc2c(c1)CCN2S(=O)(=O)c1ccccc1	Lmaj promast 97 (no result: Cl transport mod, WT yeast gro inh)
O=C(N1CCN(c2cccc(Cl)c2)CC1)C1(S(=O)(=O)c2ccc(Cl)cc2)CC1	Lmaj promast 99 (no result: ROMK primary)
Cc1ccc(Cn2c(=O)n(CCC(=O)NCc3ccc4c(c3)OCO4)c(=O)c3ccccc32)cc1	none (no result: ROMK primary)
CC12CCC(C(=O)N(CSC(=S)N/N=C\c3ccccc3O)C1=O)C2(C)C (stereo not given)	Cl transport mod 12.7, Lmaj promast 85.3
CC1(C)COC(/C=C/c2ccc([N+](=O)[O-])cc2)=N1	Lmaj promast 87
Cc1ccc(-c2nnc(SCc3ccc(C#N)cc3)n2Cc2ccco2)cc1	Lmaj promast 66 (no result: ROMK primary)
CC(C)(C)CN1CCNC(=O)C1CC(=O)NCCN1CCCc2ccccc21 (stereo not given)	none (no result: Cl transport mod)
C/C(N)=C(/C#N)C(=O)COC(=O)CC12CC3CC(CC(C3)C1)C2	Calpain2 inh 65, Lmaj promast 97 (no result: Cl transport mod)
CN1CCN(c2ccc(C(=O)c3cn(-c4ccc(F)c(Cl)c4)nn3)cc2)CC1	Lmaj promast 50.0
O=C(COC(=O)c1ccc(Br)o1)NCc1ccco1	none (no result: Calpain2 inh, Cl transport mod, WT yeast gro inh)
Cc1cc(C)nc(NC(=O)c2ccc([N+](=O)[O-])o2)n1	Lmaj promast 56
S=C(NCc1ccco1)Nc1ccc(Cl)cc1Cl	none
CCOC(=O)Cc1cc(=O)n2[nH]c(C(C)(C)C)cc2n1	none (no result: Lmaj promast, WT yeast gro inh, ROMK primary)
CCOC(=O)CN(c1ccccn1)S(=O)(=O)c1ccc(OC)cc1	none
Cc1sc2ncn(/N=C/c3ccco3)c(=O)c2c1C	none (no result: Lmaj promast, WT yeast gro inh, ROMK primary)
CCc1ccc(N2C(=O)CC(N3CCN(Cc4ccc5c(c4)OCO5)CC3)C2=O)cc1 (stereo not given)	none
O=C(CC1C(=O)NCCN1Cc1ccc(-c2ccccc2)cc1)NCCCn1cccn1 (stereo not given)	none
Cc1cc(C)nc(SCCn2c(N3CCOCC3)nc3c2c(=O)[nH]c(=O)n3C)n1	none
O=C(c1cccc([N+](=O)[O-])c1)c1ccc2c(c1)C(=O)N(c1c[nH]c(=O)[nH]c1=O)C2=O	none
O=C(CN1CCCCC1)Nc1ccccc1Oc1ccccc1	none (no result: Lmaj promast, WT yeast gro inh, ROMK primary)
CCCCCn1c2c(c(=N)c3ccccc31)CCC2	none (no result: Lmaj promast, WT yeast gro inh)
Cc1ccc(C(=O)NCC(=O)Nc2ccc(C)c(S(=O)(=O)Nc3ccc(Cl)cc3)c2)s1	none
CCN1CCc2c(sc(NC(=O)c3ccc(S(=O)(=O)N4CCOCC4)cc3)c2C(=O)OC)C1	Lmaj promast 76 (no result: ROMK primary)
O=C(NCCS(=O)c1ccc(Cl)cc1)c1cccc(Cl)c1 (stereo not given)	none
CCOC(=O)N1CCN(C(=O)c2ccc(N(Cc3ccccc3)S(C)(=O)=O)cc2)CC1	none
COc1cc(C)c(Cl)cc1S(=O)(=O)n1cnc(C)c1	Lmaj promast 89
CN1CCN(S(=O)(=O)c2ccc(N3CCN(C(c4ccccc4)c4ccccc4)CC3)nc2)CC1	Lmaj promast 100.0, WT yeast gro inh 69.2
O=C(NCCCN1CCOCC1)c1cc(-c2ccc(Br)cc2)on1	Lmaj promast 94 (no result: ROMK primary)
NC(=O)Cn1nnc(-c2ccc(CN3CCCCC3)cc2)n1	none
CSCc1nnc(NC(=O)c2ccc(S(=O)(=O)N(CC(C)C)CC(C)C)cc2)o1	Lmaj promast 79.0, WT yeast gro inh 71.8 (no result: ROMK primary)
COc1cccc2cc(-c3nc4ccccc4o3)c(=O)oc12	Lmaj promast 58 (no result: ROMK primary)
COc1ccc2nc(N3C(=O)CC(Cc4ccc(C)cc4)C3=O)sc2c1 (stereo not given)	Lmaj promast 75.7
CCOC(=O)N/N=C(C)/C=C/c1ccccc1	none (no result: ROMK primary)
O=S(=O)(c1ccc(OCC(O)CNC23CC4CC(CC(C4)C2)C3)c(Cl)c1)N1CCOCC1 (stereo not given)	Lmaj promast 94
CCNC(=O)COc1ccc(/C=N/NC(=O)c2cccnc2)cc1OC	none
O=C1Cc2ccccc2C(=O)N1OCc1ccc(Cl)cc1Cl	none
N#Cc1ccc(-c2ccc(OCC(=O)NCC(=O)Nc3ccc(F)c(F)c3F)cc2)cc1	Lmaj promast 58 (no result: ROMK primary)
COc1cc(C)ccc1OCCOc1c(Cl)cc(Cl)cc1Cl	none (no result: Cl transport mod, ROMK primary)
Cc1ccc2nc(-c3ccccn3)c(NC3CCCC3)n2c1	Lmaj promast 100.1, WT yeast gro inh 73.7 (no result: ROMK primary)
COCCCNC(=S)N1CCC(NC(=O)Nc2ccc(C)cc2)CC1	none

Assay outcomes as filed in PubChem.
